# Laboratory results as given in PubChem BioAssay (NCI).
# “And” between values parts separate entries of the source, which are not always exact repeats. Identical values can stand only once. The panel holds about 83,000 compounds, 20% with a hit somewhere; the sample as a whole holds those more often.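 Interpretation: 100, growth as untreated; towards 0, rising growth inhibition; 0, no net growth; 0 to -100, cell death. Compounds scoring below 10 were considered active.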 The source made the active and inactive calls.
# Tested on: MDA-MB-468 breast
# Assay: NCI-60 one-dose screen, 48 h (100 = growth as untreated, 0 = no growth, -100 = all killed)
# Settings: 10 µM unless noted
row,Compound,growth
1,COc1ccc2c(c1)c(-c1nc(-c3c[nH]c4ncccc34)cs1)cn2CCCCN1CCCCC1,-75.6% (active)
2,COc1cc[c]([Hg][Cl])cc1,-62.8% (active)
3,COC(=O)[C@@H](C)C[C@H](Cc1ccccc1)NC(=O)c1csc([C@@H](C[C@H](C(C)C)N(C)C(=O)C2(NC(=O)[C@H]3CCCCN3C)CC2)OC(C)=O)n1,-4.03% (active)
4,O=c1[nH]c2ccccc2n1C1CCN(CCCC(c2ccc(F)cc2)c2ccc(F)cc2)CC1,33% (inactive)
5,CC[C@H](C)[C@H](NC(=O)CN(C)C)C(=O)N(C)[C@H](C[C@@H](OC(C)=O)c1nc(C(=O)NC23C4C5C2C2C3C4C52C(=O)OC)cs1)C(C)C (stereo not given in full),-18.6% (active)
6,Cc1ccc(C[As+](c2ccccc2)(c2ccccc2)c2ccccc2)cc1,-24.3% (active)
7,N/C(=N/N=C/c1ccncc1)N[N+](=O)[O-],110% (inactive)
8,CCCCOc1ccc(C(N)Cc2ccccc2)cc1 (stereo not given),76.2% (inactive)
9,O=[P+](O)c1ccccc1,114% (inactive)
10,CN(C)C(=S)SSC(=S)N(C)C,96.6% (inactive) and 108% (inactive)
11,CC(=O)Oc1ccc(Cl)cc1,93.6% (inactive)
12,c1ccc2nc(OCCN3CC3)ccc2c1,69.3% (inactive)
13,CCCCCCCCCCCCNC(c1ccccc1)C(O)c1ccccc1 (stereo not given),48.5% (inactive)
14,COC(=O)[C@@H](C)C[C@H](Cc1ccccc1)NC(=O)c1csc([C@@H](C[C@H](C(C)C)N(C)C(=O)[C@@H](NC(=O)[C@H]2CCCCN2C)C(C)C)OC(C)=O)n1,-11.2% (active)
15,CCC1(C(C)C)C(=O)NC(=S)NC1=O,89.9% (inactive)
16,CC1(C)N=C(N)N=C(N)N1c1ccc(OCCCNC(=O)Nc2ccc(S(=O)(=O)F)cc2)c(Cl)c1,14.6% (inactive)
17,CCCC1CCCCC12C(=O)NC(=O)NC2=O (stereo not given),113% (inactive)
18,Cc1c(NS(=O)(=O)c2ccccc2)ccc([N+](=O)[O-])c1Cl,34.5% (inactive)
19,O=[N+]([O-])/C=C\c1ccc2c(c1)OCO2,82% (inactive)
20,CN1[C@@H](CC(=O)c2ccccc2)CCC[C@H]1CC(=O)c1ccccc1,101% (inactive)

row,Compound,growth
1,CCOC(=O)[C@@H](C)C[C@H](Cc1ccccc1)NC(=O)c1csc([C@@H](C[C@H](C(C)C)N(C)C(=O)[C@H](CC)NC(=O)[C@H]2CCCCN2C)OC(C)=O)n1,32.5% (inactive)
2,COc1ccccc1N1CCN(CCc2c[nH]c3cc4c(cc23)OCO4)CC1,90% (inactive)
3,COc1ccc(C(O)(C(=O)O)c2ccc(OC)cc2)cc1,104% (inactive)
4,CCCCN(CCCC)P(=O)(Oc1ccccc1)Oc1ccccc1,39.2% (inactive)
5,Nc1ccc(-c2nc3cc(F)ccc3[se]2)cc1F,-21% (active)
6,Oc1ccc(O)c(Cl)c1,89.7% (inactive) and 95.1% (inactive)
7,CN1CC2CCC(C1)C2=O,106% (inactive)
8,COc1cc(C2CC(=O)Nc3nc(N)[se]c32)c(OC)c2c1OCO2 (stereo not given),109% (inactive)
9,N#C[Se]Cc1cc(-c2ccccc2)n(-c2ccc(S(N)(=O)=O)cc2)n1,-66.1% (active)
10,O=C1C=C(N2CC2)c2ccccc2C1=O,24.6% (inactive)
11,O=C(O)C(O)C(O)C1[O][Sb]([c]2ccc([N+](=O)[O-])cc2)[O]C1CO (stereo not given),98.2% (inactive)
12,CNC(=O)CCl,100% (inactive)
13,CCN(CC)c1ccc(C=C2C(=O)NC(=S)NC2=O)cc1,74.2% (inactive)
14,COc1ccc(/C=C/c2cc(OC)c(OC)c(OC)c2)cc1NC(=O)/C=C/c1ccc(F)cc1,13.3% (inactive)
15,O=[N+]([O-])c1cnc[nH]1,108% (inactive)
16,COC(=O)[C@@H](C)C[C@H](Cc1ccccc1)NC(=O)c1cccc([C@@H](C[C@H](C(C)C)N(C)C(=O)[C@@H](NC(=O)[C@H]2CCCCN2C)C2CC2)OC(C)=O)n1,35.3% (inactive)
17,ClCCN(CCCl)Cc1ccc(Nc2ccnc3cc(Cl)ccc23)cc1,-0.105% (active)
18,CCC(O)(CN)c1ccccc1 (stereo not given),101% (inactive)
19,O=C(O)c1cccc(CCl)c1,105% (inactive)
20,O=S(=O)(F)c1cccc(Cl)c1C[P+](c1ccccc1)(c1ccccc1)c1ccccc1,46.9% (inactive)
